TWEAK-Fn14 inh: TWEAK-Fn14 signaling inhibition; actives 2% (n = 360,000); TWEAK-stimulated Fn14 reporter cells, luciferase luminescence, 8 h; inhibition, % at 10 µM; in the data active = inhibition above about 50%
EWS-Fli block: blocks EWS/Fli oncoprotein-driven transcription; A673 NR0B1-luciferase reporter, viability-normalised; inhibition, % at 12.6 µM; actives 0.67% (n = 350,000);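 active = mean inhibition of at least 50% after viability correction, with every replicate also passing that limit; inconclusive = mean reaches 50% but only one of two replicates passes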;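 also: firefly luciferase signal divided by Alamar Blue viability fluorescence both relative to DMSO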
TROY NFkB inh: inhibitors of TROY-dependent NF-kB signaling. inhibition, % at 10 µM. actives 0.98% (n = 360,000). Q293 LMP1-TROYcd NF-kB luciferase reporter, 4 h;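 active = compounds whose plate-normalised and pattern-corrected inhibition of the luciferase reporter signal at the single screening dose is 50% or more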
LGR2 inh: Drosophila LGR2 receptor signaling inhibition. actives 0.35% (n = 380,000). inhibition, % at 9.99 µM. AID 720647. HEK293 LGR2, CRE-luciferase, bursicon-stimulated, 4 h;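 active = drop in luminescence signal, shown as inhibition above about 50% in the replicate tests, limit read from the data, passing the limit was not always enough; inconclusive = probably only some replicates passing the limit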;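 also: agonist challenge used bursicon conditioned medium at about half maximal strength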
PAX8 inh HTS: lowers PAX8-driven luciferase in RMG-I cells; RMG-I TPO-luciferase reporter, SteadyGlo, 24 h; inhibition, % at 12.6 µM; actives 1.2% (n = 360,000); AID 652154;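 active = mean replicate inhibition at least 60% with every replicate also reaching 60%; inconclusive = only one of the two criteria is met; inactive = mean below 60% and not all replicates reaching 60%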;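 also: luciferase light reporting Pax8 driven TPO promoter activity; plate controls were median of neutral control wells for no effect and mitoxantrone controls for full effect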
Numbers without * were called inactive; ? = inconclusive; · = no result shown; ! = not active in a repeat. Rows were chosen to be rich in hits. Some 2.8% of all compounds tested hit in one or more screens of this group.

SMILES	TWEAK-Fn14 inh	EWS-Fli block	TROY NFkB inh	LGR2 inh	PAX8 inh HTS
O=C1NNC(c2ccccc2)=N/C1=C\c1ccco1	11	-3	-13	-11	-16
O=S(=O)(Nc1nc2ccccc2nc1Nc1ccc2c(c1)OCO2)c1ccccc1	38	·	41	-1	·
O=C(NC12CC3CC(CC(C3)C1)C2)c1ccc(COc2ccc(Cl)cc2[N+](=O)[O-])o1	12	·	-11	·	·
COc1ccc(CN(C)C[C@@H]2Oc3ccc(N(C)C)cc3CC(=O)N([C@H](C)CO)C[C@H]2C)cc1	·	-4	·	6	-8
COc1ccccc1C#Cc1cnc2c(c1)C(=O)N([C@@H](C)CO)C[C@H](C)[C@@H](CN(C)C(=O)c1ccc3c(c1)OCO3)O2	·	-15	·	7	34
C[C@@H]1CN([C@@H](C)CO)C(=O)Cc2cc(NC(=O)Nc3ccc(C(F)(F)F)cc3)ccc2O[C@H]1CN(C)Cc1ccc2c(c1)OCO2	·	14	·	3	80*
CCC1CSC(Nc2ccc(C(=O)/C=C/c3ccc(OC)c(OC)c3)cc2)=N1 (configuration not stated)	74*	·	47	42	5
Cc1ccc(-c2ccc([C@@H]3[C@H](CO)N4CCCCN(C(=O)Nc5cccc(F)c5)C[C@@H]34)cc2)cc1	·	32	·	·	81*
Cc1ccc(S(=O)(=O)N(C)C[C@@H]2OCCCC[C@H](C)Oc3ccc(N(C)C)cc3C(=O)N([C@@H](C)CO)C[C@@H]2C)cc1	·	-4	·	4	73*
CCOC(=O)C1=C(CC)Nc2ccccc2N=C1NC(=O)Nc1ccc(Cl)c(Cl)c1	73*	·	53*	32	62*
CCS(=O)(=O)N1CCC2(CC1)CN(C(=O)Nc1c(C)noc1C)[C@H](CO)c1[nH]c3cc(OC)ccc3c12	·	-9	·	-5	·
O=S(=O)(O)c1cc(O)c2ccc(Nc3ccccc3)cc2c1	32	-9	37	-22	-19
O=C(O)c1ccccc1CN1C[C@H]2O[C@H](CNS(=O)(=O)c3ccc(Cl)cc3)CC[C@H]21	·	8	·	·	6
c1ccc(-c2noc(-c3ccc4ccccc4c3)n2)nc1	105*	·	86*	·	·
C[C@H]1CN([C@@H](C)CO)C(=O)c2cc(C#CC(C)(C)O)cnc2O[C@H]1CN(C)C(=O)c1ccccc1F	·	0	·	0	·
C[C@@H]1CN([C@@H](C)CO)C(=O)c2cc(NS(=O)(=O)c3ccc(F)cc3)ccc2O[C@@H]1CN(C)C(=O)Nc1ccc(C(F)(F)F)cc1	·	-7	·	11	71*
C[C@H](CO)N1C[C@H](C)[C@@H](CN(C)Cc2ccc(-c3ccccc3)cc2)Oc2ccc(N(C)C)cc2CC1=O	·	3	·	3	28
O=C(Nc1nc2c(s1)CCCC2)c1ccc(S(=O)(=O)N2CCCc3ccccc32)cc1	69*	·	17	23	21
CCc1cccc(NC(=S)Nc2cccc3ccccc23)c1	6	-6	52*	-47	-11
CC(C)CC#Cc1ccc2c(c1)O[C@H](CN(C)Cc1ccncc1)[C@@H](C)CN([C@@H](C)CO)S2(=O)=O	·	36	·	9	73*
Cc1noc(C)c1NC(=O)Nc1ccc2c(c1)C(=O)N([C@H](C)CO)C[C@@H](C)[C@H](CN(C)S(=O)(=O)c1c(C)noc1C)OCCCC[C@@H](C)O2	·	-8	·	-15	-45
CNC[C@@H]1Oc2ccc(NC(=O)C3CC3)cc2C(=O)N([C@H](C)CO)C[C@H]1C	·	-1	·	-10	8
COc1cccc(N=Nc2ccc(O)c3ncccc23)c1	52*	-25	-28	-46	48
C[C@@H]1CN([C@@H](C)CO)C(=O)Cc2cc(N(C)C)ccc2O[C@H]1CN(C)Cc1ccc(Cl)c(Cl)c1	·	-1	·	1	71*
C[C@H]1CN([C@@H](C)CO)C(=O)c2c(c3ccccc3n2C)-c2ccccc2CO[C@H]1CN(C)S(=O)(=O)c1ccc(F)cc1	·	-13	·	26	·
SMILES	TWEAK-Fn14 inh	EWS-Fli block	TROY NFkB inh	LGR2 inh	PAX8 inh HTS
O=C(O)c1cccc(COc2ccc(CO)cc2Cl)c1	71*	89*	-26	100*	·
CC1CCN(CCCNS(=O)(=O)c2cc(Br)cc3c2N(C(=O)C2CC2)CC3)CC1	73*	6	-2	2	12
COc1ccc2nc(C)cc(Nc3ccc(C)cc3)c2c1	-24	-17	-9	-13	-5
COCCn1c(C)cc(C2=NNC(=NC3CC3)SC2)c1C	102*	90*	86*	94*	102*
COc1ccc2c3c(n(C)c2c1)[C@H](CO)N(C(=O)Nc1ccccc1F)CC31CN(C(C)=O)C1	·	-2	·	·	·
CCCC#Cc1cnc2c(c1)C(=O)N([C@H](C)CO)C[C@H](C)[C@@H](CN(C)C(=O)NC1CCCC1)O2	·	11	·	-2	-4
Nc1c(-c2ccc3c(c2)OCCO3)oc2ccccc2c1=O	55*	-109	33	-63	-76

Screens from PubChem BioAssay.
